High-throughput results from PubChem.
LGR2 antag – inhibitors of bursicon-induced LGR2 CRE-luciferase signal, primary screen, cell-based, HEK293, CRE-luciferase reporter, bursicon stimulation | 380,000 compounds, 0.35% hits | AID 720647, 2013 | Drosophila bursicon receptor LGR2 (rickets) | inhibition, % at 9.99 µM | bursicon-stimulated, 4 h;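 active means drop in luminescence signal, shown as inhibition above about 50% in the replicate tests, limit read from the data, passing the limit was not always enough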;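 further: agonist challenge used bursicon conditioned medium at about half maximal strength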
EWS-Fli inh – EWS/Fli-driven NR0B1 reporter inhibitors, primary screen, A673 cells, NR0B1 luciferase, luminescence, MLPCN library; viability-normalised; inhibition, % at 12.6 µM; 350,000 compounds, 0.67% hits;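 active means mean inhibition of at least 50% after viability correction, with every replicate also passing that limit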;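 further: firefly luciferase signal divided by Alamar Blue viability fluorescence both relative to DMSO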
TWEAK-Fn14 inh – inhibitors of TWEAK-Fn14 signaling, primary screen, luciferase reporter cells, uHTS. 360,000 compounds, 2% hits. TWEAK-stimulated Fn14 reporter cells, luciferase luminescence, 8 h. inhibition, % at 10 µM; in the data active means inhibition above about 50%
PAX8 reporter – inhibitors of PAX8-driven TPO luciferase reporter, primary screen, RMG-I cells, single concentration; SteadyGlo, 24 h; inhibition, % at 12.6 µM; 360,000 compounds, 1.2% hits; AID 652154, 2013;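 active means mean replicate inhibition at least 60% with every replicate also reaching 60%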;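 further: luciferase light reporting Pax8 driven TPO promoter activity; plate controls were median of neutral control wells for no effect and mitoxantrone controls for full effect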
TROY NFkB inh – inhibitors of TROY-driven NF-kB signaling, primary screen, Q293 LMP1-TROYcd cells, NF-kB luciferase, uHTS; Q293 LMP1-TROYcd NF-kB luciferase reporter, 4 h; inhibition, % at 10 µM; 360,000 compounds, 0.98% hits; AID 1347056, 2019;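 active means compounds whose plate-normalised and pattern-corrected inhibition of the luciferase reporter signal at the single screening dose is 50% or more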
Starred values were filed as active, the others as inactive; ? = inconclusive; . = not tested or not shown. The list is not random: actives were taken first. Their share in the collection is about 2.8%.

SMILES | LGR2 antag | EWS-Fli inh | TWEAK-Fn14 inh | PAX8 reporter | TROY NFkB inh
Cc1ccc(COc2ccccc2-c2cc(C(=O)N/N=C/c3cccnc3)[nH]n2)cc1 | 6 | 58* | 27 | 17 | 43
Cn1nc([N+](=O)[O-])c(C(C#N)c2ccccn2)c(Cl)c1=O (stereo not given) | 5 | 1 | -10 | 22 | -7
Cc1cc(O)c(-c2cc(C(=O)Nc3ccc(S(=O)(=O)N4CCOCC4)cc3)[nH]n2)cc1C | . | . | 31 | 73* | 35
Cc1ccc2c(c1)N(C)/C(=C/c1cccc[n+]1C)S2 | 5 | 41 | 18 | 79* | -6
CCCCOc1ccc(C(=O)Nc2cccc(C)n2)cc1 | . | . | 31 | . | 37
O=C(N[C@H]1CC[C@H](CC(=O)N2CCCCC2)O[C@H]1CO)c1cccc(F)c1 | -12 | 2 | . | -3 | .
CCCNC(=O)N[C@@H]1C=C[C@@H](CC(=O)NC2CCCCC2)O[C@H]1CO | 8 | -3 | . | 9 | .
Cc1c(C(=O)O)nn(-c2cccc(C(F)(F)F)c2)c(=O)c1C#N | -11 | -1 | -1 | -9 | 14
N#Cc1cc(-c2ccccc2)nc(Oc2ccc(Cl)cc2)n1 | -1 | . | 50* | -71 | 5
O=C(NC[C@@H]1CC[C@@H]2[C@@H](CN2Cc2ccccc2F)O1)C1CC1 | . | 2 | . | . | .
O=C(N/N=C/c1ccccn1)c1[nH]c2ccc([N+](=O)[O-])cc2c1-c1ccccc1 | 14 | 25 | 17 | 8 | 54*
COc1ccc(-c2csc(N3C(=O)CNC3=S)n2)cc1 | 10 | . | 61* | -122 | 21
Cc1ccc(N(CCC#N)C(=O)CCl)cc1C | -1 | 72* | 56* | ? | 3
O=C(Nc1cccc(F)c1)N1CCCCN2[C@@H](CO)[C@@H](c3ccc(-c4ccncc4)cc3)[C@@H]2C1 | 4 | 4 | . | 110* | .
C/C=C/c1ccc2c(c1)O[C@@H](CN(C)C(=O)NCCC)[C@@H](C)CN([C@@H](C)CO)S2(=O)=O | 9 | 6 | . | -16 | .
C[C@@H]1CN([C@@H](C)CO)C(=O)c2cccc(NC(=O)CCCCCC(=O)Nc3ccccc3N)c2O[C@H]1CN(C)Cc1ccc(Cl)c(Cl)c1 | -5 | 33 | . | 52 | .
CCC(=O)Oc1oc(-c2ccccc2)nc1C=Nc1ccc(C)cc1 | -1 | 17 | 10 | 11 | 72*
COCCCNc1ncnc2ccc(C)cc12 | . | . | 39 | . | 55*
CNC[C@@H]1Oc2ccc(NC(=O)C3CC3)cc2CC(=O)N([C@H](C)CO)C[C@H]1C | 8 | -4 | . | -20 | .
Cc1ccc(-c2cn(-c3ccccc3)c(SCC(=O)NC3CCS(=O)(=O)C3)n2)cc1C (stereo not given) | -60 | -67 | 20 | -176 | 52*
CN1c2ccccc2N(C)C1(C)c1ccccc1 | 3 | 5 | 28 | 92* | -3
C[C@@H]1CN([C@H](C)CO)C(=O)c2cc(N(C)C)ccc2O[C@H]1CN(C)Cc1ccc(Cl)c(Cl)c1 | -25 | 47 | . | 25 | .
C[C@@H]1CCCCO[C@H](CN(C)S(=O)(=O)c2ccccc2)[C@H](C)CN([C@@H](C)CO)C(=O)c2cc(NS(=O)(=O)c3ccc(Cl)cc3)ccc2O1 | 7 | -9 | . | 81* | .
Cc1noc(C)c1NC(=O)NCC[C@@H]1CC[C@@H](NC(=O)c2ccccc2)[C@H](CO)O1 | 13 | -10 | . | -9 | .
Cc1ccc(Cl)cc1NC(=O)COC(=O)C1CCCC1 | . | . | 3 | . | -5
SMILES | LGR2 antag | EWS-Fli inh | TWEAK-Fn14 inh | PAX8 reporter | TROY NFkB inh
COCCOC(=O)C1=C(C)NC2=C(C(=O)CC(C)(C)C2)C1c1cc2c(cc1Br)OCO2 (stereo not given) | 37 | . | 60* | . | 6
COc1ccccc1C1CC(=O)Nc2cc3c(cc21)OCCO3 (stereo not given) | -2 | 40 | 13 | . | 20
O=C(Nc1cc(F)ccc1F)N[C@H]1CC[C@H](CCn2cc(C3CC3)nn2)O[C@H]1CO | 12 | 4 | . | 1 | .
CC(=O)Oc1ccc(C(=O)Cc2ccc3ccccc3n2)c(O)c1C | -22 | 55* | -14 | -95 | -39
CC(=O)N1CCN(C(=O)c2cc(C)nc3ccccc23)CC1 | 1 | 5 | -11 | 5 | 16
C[C@H]1CN([C@@H](C)CO)C(=O)c2cccc(NC(=O)CCCCCC(=O)Nc3ccccc3N)c2O[C@@H]1CN(C)Cc1ccc(Cl)c(Cl)c1 | -3 | . | . | 65* | .
CO[C@H]1CN(C)C(=O)c2ccc(NC(=O)C3CCCC3)cc2OC[C@@H](C)N(C(=O)CC2CC2)C[C@H]1C | -17 | 1 | . | -5 | .
CC(=O)N(C)c1ccc(N=Nc2ccc3ncccc3c2)cc1 | 66* | -12 | 62* | -93 | 13
C[C@@H]1CN([C@H](C)CO)C(=O)c2cc(C#Cc3cccc(F)c3)cnc2O[C@H]1CN(C)C(=O)c1ccccc1F | 13 | 10 | . | . | .
CCOC(=O)N1CCc2cc(OC)c(OC)c3c2c1cc1cc(OC)c(OC)cc13 | 18 | 14 | 54* | 8 | 15
CCc1ccc(-c2nc(CS(=O)CC(=O)NCc3ccco3)c(C)o2)cc1 (stereo not given) | 9 | . | 76* | 16 | 44
Cc1ccc([C@H]2C(C(=O)O)=CC[C@@H](c3ccc(Cl)c(Cl)c3)N2S(=O)(=O)c2ccc(C)cc2)cc1 | -7 | 2 | 10 | -6 | 57*
COc1ccc(CN(C)C[C@@H]2Oc3ccc(NS(=O)(=O)c4ccc(C)cc4)cc3C(=O)N([C@@H](C)CO)C[C@@H]2C)cc1 | 6 | -9 | . | 4 | .
COc1ccc(N2CCN(C(=O)COC(=O)CCc3ccccc3)CC2)cc1 | . | -3 | 9 | 77* | -4
O=C(/C=C/c1ccccc1)NC(NC(=S)Nc1ccc(C(=O)O)cc1)C(Cl)(Cl)Cl (stereo not given) | 0 | . | -3 | 4 | 0
CNC[C@H]1Oc2cc(C#CC3(O)CCCC3)ccc2S(=O)(=O)N([C@H](C)CO)C[C@@H]1C | -18 | -3 | . | -7 | .
O=C(NC[C@H]1CC[C@@H]2[C@@H](CN2Cc2cc(-c3ccccc3)on2)O1)c1ccc2c(c1)OCO2 | . | 1 | . | -29 | .
CCCCCOC(=O)C1=C(C)NC(=O)NC1c1ccc(OC)cc1 (stereo not given) | 29 | 11 | 70* | 15 | 3
O=C(NCC[C@@H]1CC[C@@H](NC(=O)C2CC2)[C@@H](CO)O1)c1ccc(F)cc1 | 15 | -4 | . | . | .
COc1ccc(S(=O)(=O)Nc2ccc3c(c2)C(=O)N([C@H](C)CO)C[C@@H](C)[C@@H](CN(C)C(=O)NC2CCCCC2)OCCCC[C@@H](C)O3)cc1 | -9 | 22 | . | 8 | .
COc1ccc(C(=O)NCCC2=CCCCC2)cc1 | ? | . | 75* | -24 | 36
COc1ccc(N=Cc2ccc[nH]2)cc1 | . | . | 87* | . | 63*
C=CC[C@@H](CC(=O)N(CCO)Cc1ccccc1)C(=O)NC[C@H](OC(=O)[C@@H](CC=C)Cc1ccc(F)cc1)c1ccccc1 | 3 | -2 | 52* | 84* | 42
CC(C)Oc1ccc(C(=O)Nc2ccc(Cl)c(S(=O)(=O)Nc3ccc(Cl)cc3)c2)cc1 | 23 | . | 90* | 22 | 55*
CCC/C(=C1/c2ccccc2C(=O)N1c1ccccc1)c1ccc(O[C@@H]2CCCCO2)cc1 | -7 | 3 | -3 | 19 | 13
